Assay results as given in PubChem BioAssay (EPA / NIEHS).
“And” between values parts separate entries of the source, which are not always exact repeats. Equal entries are not always repeated. Results filed as inconclusive are left out. The source holds several records for some structures; these can differ, active in one and inactive in another. The source made the active and inactive calls. Rule for the calls: active = hit-call score of the fitted dose curve at least 0.9, where 1 is the maximum; inconclusive = response in the unintended direction; inactive = score below 0.9.

What was measured:
[1] = target: Estrogen receptor (Homo sapiens) (UniProt P03372); test: NVS_NR_hER: NovaScreen (NVS) Nuclear Receptor Binding Assay for human Estrogen Receptor (ER) (AID 2283348)
In short: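 Cell-free MCF7-derived ER preparation, specific radioligand displaced by test compound, read by scintillation counting 18 h post-dosing. Duplicate single-point 25 uM screen, then concentration-response confirmation; DMSO baseline.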

[2] = target: Estrogen receptor (Homo sapiens) (UniProt P03372); test: OT_ER_ERaERa_1440: Odyssey Thera (OT) 24-hour HEK293T Protein-Complementation Assay for Estrogen Receptor-alpha/-alpha Homodimer (AID 2283349);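 note: hits raise fluorescence above DMSO for agonists and antagonists alike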
In short: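 HEK293T, stable ERα LBD (aa 310-547) homodimer PCA; 24 h compound exposure; mean fluorescence intensity (nuclear for agonists, nuclear plus cytoplasmic for antagonists) vs vehicle; positive fitting direction, DMSO baseline.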

[3] = target: Estrogen receptor (Homo sapiens) (UniProt P03372); test: OT_ER_ERaERa_0480: Odyssey Thera (OT) 8-hour HEK293T Protein-Complementation Assay for Estrogen Receptor-alpha/-alpha Homodimer (AID 2283351);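 note: rise in fluorescence from reassembled reporter fragments on ERα LBD homodimer in nucleus or whole cell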
In short: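 HEK293T cells stably expressing a PCA pair of ER alpha LBD (residues 310-547) were dosed for 8 hours. The gain in fluorescence intensity, nuclear for agonists and whole-cell for antagonists, was measured by laser scanning cytometry against DMSO vehicle.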

[4] = target: T1, Estrogen receptor (Homo sapiens) + Estrogen receptor beta (Homo sapiens) (UniProt P03372+Q92731); test: OT_ER_ERaERb_0480: Odyssey Thera (OT) 8-hour HEK293T Protein-Complementation Assay for Estrogen Receptor-alpha/-beta Heterodimer (AID 2283352)
In short: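 Increase in mean fluorescence intensity, measured by laser scanning plate cytometry, reported ER-alpha/ER-beta LBD complementation in HEK293T cells after 8 h chemical exposure. DMSO served as baseline; basal signal is low, punctate and cytoplasmic.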

[5] = target: T1, Estrogen receptor (Homo sapiens) + Estrogen receptor beta (Homo sapiens); test: OT_ER_ERaERb_1440: Odyssey Thera (OT) 24-hour HEK293T Protein-Complementation Assay for Estrogen Receptor-alpha/-beta Homodimer (AID 2283356);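 note: heteromer of ER alpha and ER beta binding domains; hits raise reporter fluorescence and both agonists and antagonists give an increase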
In short: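 Heterodimerisation of ERα (aa 310-547) and ERβ (aa 263-489) ligand binding domains was tracked as fluorescence gain in stably transfected HEK293T cells following 24 h dosing, normalised to DMSO controls.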

[6] = target: Estrogen receptor beta (Homo sapiens) (UniProt Q92731); test: OT_ER_ERbERb_0480: Odyssey Thera (OT) 8-hour HEK293T Protein-Complementation Assay for Estrogen Receptor-beta/-beta Homodimer (AID 2283357);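 note: active means signal gain over DMSO baseline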
In short: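 ER-beta LBD homodimer PCA stably expressed in HEK293T; 8 h compound exposure, then formaldehyde fixation and Draq5 staining. Gain in nuclear/cytoplasmic fluorescence intensity versus DMSO vehicle, read on laser scanning cytometer.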

[7] = target: rat Mineralocorticoid Receptor (MR), Nr3c2 (gene 25672) (UniProt P22199); test: NVS_NR_rMR: NovaScreen (NVS) Nuclear Receptor Binding Assay for rat Mineralocorticoid Receptor (MR) (AID 2283355)
In short: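 Primary HTS ran in duplicate at a single 25 uM concentration, with concentration-series follow-up for actives. Receptor source: adrenalectomized rat brain supernatant, cell-free. Radioligand displacement read by scintillation at 24 h, relative to DMSO baseline.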

[8] = target: Androgen Receptor/SRC-1 Co-activator, AR (gene 367) (UniProt P10275); test: OT_AR_ARSRC1_0960: Odyssey Thera (OT) 16-hour HEK293T Protein-Complementation Assay for Androgen Receptor/SRC-1 Co-activator (AID 2283353);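 note: actives raise the signal above DMSO so potency reflects increased AR and SRC-1 complex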
In short: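 Endpoint is gain-of-signal N/C fluorescence ratio in the 488 nm channel versus DMSO, from at least 400 cells per image, measured 16 h post-dosing. Cells: HEK293T stably carrying split-Venus AR/SRC-1 complementation constructs.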

[9] = target: Retinoic acid receptor alpha (Homo sapiens) (UniProt P10276); test: NVS_NR_hRAR_Antagonist: NovaScreen (NVS) Nuclear Receptor Binding Assay for human Retinoic Acid Alpha Receptor Antagonism (RAR) (AID 2283358)
In short: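 RARalpha antagonism was read by TR-FRET as loss of binding signal versus DMSO, 2 h after chemical addition, in a biochemical format. Single-concentration duplicates (25 uM) were run first, and actives were retested in concentration series.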

[10] = target: Bile acid receptor (Homo sapiens) (UniProt Q96RI1); test: NVS_NR_hFXR_Antagonist: NovaScreen (NVS) Nuclear Receptor Binding Assay for human Farnesoid X Receptor Antagonism (FXR) (AID 2283350)
In short: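 Antagonist-format time-resolved FRET binding assay with extracted human receptor protein, read 1 hour after compound addition. Compounds first screened at 25 uM in duplicate, then actives tested in concentration series, with loss of signal relative to DMSO.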

Measured: AC50

rat Mineralocorticoid Receptor (MR), Nr3c2 (gene 25672), sequence (P22199 whole entry, looked up): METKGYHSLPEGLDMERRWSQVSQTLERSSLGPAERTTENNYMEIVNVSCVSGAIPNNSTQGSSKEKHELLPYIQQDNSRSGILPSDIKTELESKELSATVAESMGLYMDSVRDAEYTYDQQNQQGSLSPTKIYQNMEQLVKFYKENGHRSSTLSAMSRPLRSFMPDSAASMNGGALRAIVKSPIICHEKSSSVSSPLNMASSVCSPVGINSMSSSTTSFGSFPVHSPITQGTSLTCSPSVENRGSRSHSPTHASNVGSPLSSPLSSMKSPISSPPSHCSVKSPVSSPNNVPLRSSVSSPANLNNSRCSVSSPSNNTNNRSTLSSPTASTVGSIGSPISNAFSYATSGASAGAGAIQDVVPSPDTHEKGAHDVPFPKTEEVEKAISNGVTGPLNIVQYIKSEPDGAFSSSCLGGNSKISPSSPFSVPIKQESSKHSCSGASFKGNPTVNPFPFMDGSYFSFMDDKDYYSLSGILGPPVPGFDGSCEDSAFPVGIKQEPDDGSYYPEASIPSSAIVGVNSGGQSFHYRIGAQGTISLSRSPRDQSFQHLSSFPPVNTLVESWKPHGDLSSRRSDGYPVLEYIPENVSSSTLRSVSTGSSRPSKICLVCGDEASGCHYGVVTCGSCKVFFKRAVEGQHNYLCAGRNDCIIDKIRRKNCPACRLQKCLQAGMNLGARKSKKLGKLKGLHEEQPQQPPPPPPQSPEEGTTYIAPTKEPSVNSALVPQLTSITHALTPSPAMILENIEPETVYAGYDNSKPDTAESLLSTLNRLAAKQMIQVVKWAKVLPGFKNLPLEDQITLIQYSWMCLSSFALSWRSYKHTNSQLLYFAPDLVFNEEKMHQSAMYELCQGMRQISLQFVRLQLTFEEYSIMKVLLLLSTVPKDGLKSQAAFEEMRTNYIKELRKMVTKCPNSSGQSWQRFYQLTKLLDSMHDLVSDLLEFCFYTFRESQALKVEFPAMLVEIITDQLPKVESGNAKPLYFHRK
Androgen Receptor/SRC-1 Co-activator, AR (gene 367), sequence (P10275 whole entry, looked up): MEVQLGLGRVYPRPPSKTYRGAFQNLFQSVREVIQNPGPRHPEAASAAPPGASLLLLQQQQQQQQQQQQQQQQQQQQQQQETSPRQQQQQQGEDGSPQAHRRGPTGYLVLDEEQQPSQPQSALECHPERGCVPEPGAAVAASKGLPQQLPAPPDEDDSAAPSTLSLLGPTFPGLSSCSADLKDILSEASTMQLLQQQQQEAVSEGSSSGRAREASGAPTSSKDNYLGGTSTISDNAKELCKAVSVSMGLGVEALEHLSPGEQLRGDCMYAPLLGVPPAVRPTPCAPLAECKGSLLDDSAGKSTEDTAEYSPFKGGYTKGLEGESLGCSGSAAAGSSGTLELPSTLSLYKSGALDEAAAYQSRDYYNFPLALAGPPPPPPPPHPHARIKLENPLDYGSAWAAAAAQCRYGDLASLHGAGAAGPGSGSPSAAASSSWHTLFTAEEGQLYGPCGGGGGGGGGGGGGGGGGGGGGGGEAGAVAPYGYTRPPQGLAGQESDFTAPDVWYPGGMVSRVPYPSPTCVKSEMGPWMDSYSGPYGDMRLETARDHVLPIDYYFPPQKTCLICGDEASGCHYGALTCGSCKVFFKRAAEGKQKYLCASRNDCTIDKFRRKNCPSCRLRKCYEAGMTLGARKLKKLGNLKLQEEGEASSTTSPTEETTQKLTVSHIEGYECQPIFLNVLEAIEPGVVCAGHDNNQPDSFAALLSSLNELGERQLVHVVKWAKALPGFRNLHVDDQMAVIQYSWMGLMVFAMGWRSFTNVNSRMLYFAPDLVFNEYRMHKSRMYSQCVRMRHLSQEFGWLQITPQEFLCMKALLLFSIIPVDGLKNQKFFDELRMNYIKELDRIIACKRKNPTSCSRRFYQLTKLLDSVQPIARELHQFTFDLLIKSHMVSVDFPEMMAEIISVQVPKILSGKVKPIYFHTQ
Bile acid receptor (Homo sapiens), sequence (Q96RI1 whole entry, looked up): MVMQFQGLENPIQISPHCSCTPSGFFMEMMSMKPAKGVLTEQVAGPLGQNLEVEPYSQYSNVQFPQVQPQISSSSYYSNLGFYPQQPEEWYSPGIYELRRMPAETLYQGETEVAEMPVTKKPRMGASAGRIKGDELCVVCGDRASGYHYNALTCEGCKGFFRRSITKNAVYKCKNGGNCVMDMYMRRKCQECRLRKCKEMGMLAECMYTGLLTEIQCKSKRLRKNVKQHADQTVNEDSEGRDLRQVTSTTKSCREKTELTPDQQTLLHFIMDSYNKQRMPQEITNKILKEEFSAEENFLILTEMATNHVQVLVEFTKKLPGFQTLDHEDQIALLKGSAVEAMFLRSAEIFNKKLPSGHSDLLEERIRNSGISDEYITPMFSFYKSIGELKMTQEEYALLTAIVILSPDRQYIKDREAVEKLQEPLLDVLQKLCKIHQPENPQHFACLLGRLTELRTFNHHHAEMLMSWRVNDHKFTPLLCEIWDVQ
T1 sequence (P03372 whole entry, looked up, the tested form may be a part): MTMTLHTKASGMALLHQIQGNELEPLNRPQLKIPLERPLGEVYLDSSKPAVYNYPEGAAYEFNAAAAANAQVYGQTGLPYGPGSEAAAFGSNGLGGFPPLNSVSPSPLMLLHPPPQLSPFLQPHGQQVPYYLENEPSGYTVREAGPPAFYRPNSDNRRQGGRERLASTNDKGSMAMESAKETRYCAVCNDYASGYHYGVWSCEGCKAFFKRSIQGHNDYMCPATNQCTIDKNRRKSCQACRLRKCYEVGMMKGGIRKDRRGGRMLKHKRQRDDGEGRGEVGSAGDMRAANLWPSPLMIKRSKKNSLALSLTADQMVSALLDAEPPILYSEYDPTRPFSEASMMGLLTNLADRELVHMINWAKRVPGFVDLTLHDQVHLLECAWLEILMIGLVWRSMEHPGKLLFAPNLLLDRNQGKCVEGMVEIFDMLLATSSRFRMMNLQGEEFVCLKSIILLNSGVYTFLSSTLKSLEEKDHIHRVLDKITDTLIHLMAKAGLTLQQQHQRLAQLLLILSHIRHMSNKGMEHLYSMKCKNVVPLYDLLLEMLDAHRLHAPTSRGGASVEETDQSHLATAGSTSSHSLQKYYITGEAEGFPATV
T1 sequence (Q92731 whole entry, looked up, the tested form may be a part): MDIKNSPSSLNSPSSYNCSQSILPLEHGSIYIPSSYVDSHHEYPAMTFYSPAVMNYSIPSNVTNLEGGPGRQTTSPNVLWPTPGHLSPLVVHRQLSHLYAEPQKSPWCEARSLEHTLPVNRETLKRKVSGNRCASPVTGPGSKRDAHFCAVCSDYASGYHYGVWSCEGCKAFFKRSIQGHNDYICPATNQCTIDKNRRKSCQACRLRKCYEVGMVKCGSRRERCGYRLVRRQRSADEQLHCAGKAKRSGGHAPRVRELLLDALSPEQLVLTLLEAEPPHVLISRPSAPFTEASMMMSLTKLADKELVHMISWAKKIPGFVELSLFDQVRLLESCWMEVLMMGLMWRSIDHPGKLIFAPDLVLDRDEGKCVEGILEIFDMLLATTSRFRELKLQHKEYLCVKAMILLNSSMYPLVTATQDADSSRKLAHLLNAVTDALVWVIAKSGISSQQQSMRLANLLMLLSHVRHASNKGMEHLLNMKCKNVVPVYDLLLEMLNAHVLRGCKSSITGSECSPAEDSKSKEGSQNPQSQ
Estrogen receptor (Homo sapiens), sequence (P03372 whole entry, looked up, the tested form may be a part): as the sequence (P03372 whole entry, looked up, the tested form may be a part) above
Estrogen receptor beta (Homo sapiens), sequence (Q92731 whole entry, looked up, the tested form may be a part): as the sequence (Q92731 whole entry, looked up, the tested form may be a part) above
Retinoic acid receptor alpha (Homo sapiens), sequence (P10276 whole entry, looked up): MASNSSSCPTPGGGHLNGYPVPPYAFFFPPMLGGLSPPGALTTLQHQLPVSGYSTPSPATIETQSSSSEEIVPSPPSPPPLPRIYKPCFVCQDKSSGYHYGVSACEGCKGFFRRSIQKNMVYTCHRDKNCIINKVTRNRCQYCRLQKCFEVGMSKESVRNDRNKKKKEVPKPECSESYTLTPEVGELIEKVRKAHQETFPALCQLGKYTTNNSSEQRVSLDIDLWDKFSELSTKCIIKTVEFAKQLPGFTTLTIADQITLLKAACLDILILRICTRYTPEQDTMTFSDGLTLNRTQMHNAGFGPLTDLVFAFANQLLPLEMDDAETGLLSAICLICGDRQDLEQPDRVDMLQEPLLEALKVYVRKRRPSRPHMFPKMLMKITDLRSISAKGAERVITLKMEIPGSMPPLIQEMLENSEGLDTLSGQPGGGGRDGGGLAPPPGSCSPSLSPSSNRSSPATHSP

C[C@]12C[C@H](O)[C@H]3[C@@H](CCC4=CC(=O)CC[C@@]43C)[C@@H]1CC[C@@H]2C(=O)CO
inactive: [1] | [2] | [3] | [4] | [5] | [6]

CCN(Cc1c(F)cccc1Cl)c1c([N+](=O)[O-])cc(C(F)(F)F)cc1[N+](=O)[O-]
inactive: [7] | [6]
active: [2] 15.2 µM | [3] 9.68 µM | [4] 7.66 µM | [5] 10.3 µM

CC(=O)S[C@@H]1CC2=CC(=O)CC[C@]2(C)[C@H]2CC[C@@]3(C)[C@@H](CC[C@@]34CCC(=O)O4)[C@H]12
inactive: [1] | [2] | [3] | [4] | [5] | [6]

Cc1nn(C)c(Oc2ccccc2)c1C=NOCc1ccc(C(=O)OC(C)(C)C)cc1
inactive: [1] | [2] | [3] | [4] | [8] | [5] | [6]

COC(=O)c1ccc(CNS(C)(=O)=O)cc1S(=O)(=O)NC(=O)Nc1nc(OC)cc(OC)n1
inactive: [1] | [9]

OB(O)O
inactive: [2]

C#C[C@]1(O)CC[C@H]2[C@@H]3CCC4=CC(=O)CC[C@@H]4[C@H]3CC[C@@]21CC
inactive: [2] | [3]
active: [2] 50.7 µM | [7] 0.0945 µM

O=C(O)c1ccccc1
inactive: [1] | [2] | [3]

CC(=O)[C@H]1CC[C@H]2[C@@H]3CCC4=CC(=O)CC[C@]4(C)[C@H]3CC[C@]12C
inactive: [1] | [2] | [3] | [4] | [5] | [6]

N[C@@H](Cc1cc(I)c(Oc2ccc(O)c(I)c2)c(I)c1)C(=O)O
inactive: [1] | [2] | [3]
active: [1] 7.8 µM and 8.49 µM and 6.72 µM

CCOC(=O)c1ccc(O)cc1
inactive: [1] | [2] | [3] | [4] | [5] | [6]
active: [1] 10.5 µM and 4.61 µM | [2] 47 µM and 52.6 µM and 67.5 µM | [3] 59.9 µM and 41.1 µM and 59.6 µM | [4] 30.6 µM and 27.1 µM and 28 µM | [5] 32.2 µM and 26.9 µM and 26.8 µM | [6] 27.8 µM and 33.1 µM and 31.7 µM

CC1(C)C(C=C(Cl)Cl)C1C(=O)OCc1cccc(Oc2ccccc2)c1 (configuration not stated)
inactive: [1] | [2] | [3] | [8]

COc1c(Cl)ccc(Cl)c1C(=O)O
inactive: [1] | [2] | [3] | [4] | [5] | [6]

CCOC(=O)C(C)Oc1ccc(Oc2cnc3cc(Cl)ccc3n2)cc1 (configuration not stated)
inactive: [1] | [2] | [3]

CCN(CC)C(=O)c1cccc(C)c1
inactive: [1] | [2] | [10] | [3] | [5] | [6]

CCOC(=O)COc1cc(-n2ncc(C(F)(F)F)c(C)c2=O)c(F)cc1Cl
inactive: [1] | [2] | [3] | [4] | [8] | [5]

CCOC(=O)NCCOc1ccc(Oc2ccccc2)cc1
inactive: [2]

CCCCCOC(=O)COc1cc(N2C(=O)C3=C(CCCC3)C2=O)c(F)cc1Cl
inactive: [1] | [2] | [3] | [5] | [9]

CCSC(=O)N(CC(C)C)CC(C)C
inactive: [2] | [3] | [4] | [8] | [7] | [5] | [6]

CC(C)(c1ccc(O)cc1)c1ccc(O)cc1
inactive: [1] | [2] | [3] | [8] | [7]
active: [8] 63.3 µM and 51 µM and 64.6 µM | [7] 12.1 µM

COCCO
inactive: [2] | [3]

O=C(c1ccccc1)C1CCCCC1
inactive: [1] | [2] | [3] | [8]
active: [3] 56.4 µM and 39.5 µM

CCCN(CCC)C(=O)SCC
inactive: [2] | [3] | [4] | [8] | [7] | [5] | [6]

N#CSCSc1nc2ccccc2s1
active: [10] 4.96 µM | [8] 12.1 µM
inactive: [2] | [3] | [5] | [6]

O=C(c1ccc(O)cc1O)c1ccc(O)cc1O
active: [1] 59.6 nM [middle of 4 runs] | [2] 7.6 µM and 7.51 µM and 9.91 µM | [3] 6.81 µM and 6.26 µM and 6.64 µM | [4] 2.03 µM and 1.72 µM and 2.14 µM | [8] 10.2 µM and 9.93 µM and 10.7 µM | [5] 12.6 µM and 8.31 µM and 9.09 µM | [6] 1.6 µM and 1.63 µM and 1.4 µM

CCCCC(CC)CN1C(=O)C2C3C=CC(C3)C2C1=O (configuration not stated)
inactive: [2] | [3] | [4] | [5] | [6]

C#CCOC(=O)[C@@H](C)Oc1ccc(Oc2ncc(Cl)cc2F)cc1
inactive: [1] | [2] | [4] | [5] | [6]

CCCN(CCC)c1c([N+](=O)[O-])cc(C(F)(F)F)c(N)c1[N+](=O)[O-]
active: [4] 0.428 µM
inactive: [2] | [3] | [5] | [6] | [9]

COC(=O)c1ccccc1S(=O)(=O)NC(=O)Nc1nc(OC(F)F)cc(OC(F)F)n1
inactive: [10]

S=C([S-])NCCNC(=S)[S-].[Mn+2]
inactive: [6]

C=CCOC(Cn1ccnc1)c1ccc(Cl)cc1Cl (configuration not stated)
inactive: [6]

CCC(C)OC(=O)N1CCCCC1CCO (configuration not stated)
inactive: [6]

COC(=O)c1ccc(I)cc1S(=O)(=O)NC(=O)Nc1nc(C)nc(OC)n1
inactive: [7] | [6]

c1ccc2[nH]c(-c3cscn3)nc2c1
inactive: [2] | [3] | [8] | [5] | [6]

CCCCOC(=O)C(C)Oc1ccc(Oc2ccc(C(F)(F)F)cn2)cc1 (configuration not stated)
inactive: [2] | [3] | [4] | [5] | [6]

COC(=O)CSc1cc(N=c2sc(=O)n3n2CCCC3)c(F)cc1Cl
inactive: [8]

CCCOC(=O)c1ccc(C(=O)OCCC)nc1
inactive: [2] | [3] | [4] | [5] | [6]

CCCCCCC(C)OC(=O)COc1nc(F)c(Cl)c(N)c1Cl (configuration not stated)
inactive: [6]

O=C(Nc1ccc([N+](=O)[O-])cc1Cl)c1cc(Cl)ccc1O
inactive: [2] | [3] | [4] | [5] | [6]

CC(C)(C)[C@@H](O)[C@@H](Cc1ccc(Cl)cc1)n1cncn1
inactive: [7] | [6]

c1ccc(Nc2ccccc2)cc1
active: [6] 50.8 µM

CSC(=O)c1cccc2nnsc12
active: [8] 32.5 µM
inactive: [2] | [3]

CCCCC(CC)COC(=O)c1ccccc1C(=O)O (configuration not stated)
inactive: [6]

S=C(S)NCCNC(=S)S.[Mn+2].[S-]C([S-])=NCCN=C([S-])[S-].[Zn+2]
inactive: [7]

CCCCOCCOCCOCc1cc2c(cc1CCC)OCO2
inactive: [8] | [6]

CN(C)C(=O)Nc1ccc(Cl)c(Cl)c1
inactive: [2] | [3] | [8]

Oc1ccc(C(c2ccc(O)cc2)C(Cl)(Cl)Cl)cc1
inactive: [10]

CC(C)CCCCCCc1ccc(O)cc1
active: [2] 2.42 µM | [4] 1.36 µM and 1.78 µM and 1.89 µM | [5] 2.25 µM and 2.44 µM | [6] 836 nM and 1.48 µM and 1.04 µM

O=C(O)C1(C(=O)Nc2ccc(Cl)cc2Cl)CC1
inactive: [2] | [4] | [8] | [5] | [6] | [9]

COC(=O)c1cccc(C)c1S(=O)(=O)NC(=O)Nc1nc(OCC(F)(F)F)nc(N(C)C)n1
inactive: [10]

CCCCOC(=O)[C@@H](C)Oc1ccc(Oc2ccc(C(F)(F)F)cn2)cc1
inactive: [2] | [3] | [4] | [5] | [6]

COC(=O)c1ccccc1C(=O)O
inactive: [2] | [3] | [4] | [5] | [6] | [9]

CCOC(=O)C(C)Oc1ccc(Oc2nc3ccc(Cl)cc3o2)cc1 (configuration not stated)
inactive: [8] | [6]

C[C@]12CC[C@@H]3c4ccc(O)cc4C[C@@H](CCCCCCCCCS(=O)CCCC(F)(F)C(F)(F)F)[C@H]3[C@@H]1CC[C@@H]2O (some centres not stated)
inactive: [8]
